Test results: paper PMC4336329 (PLoS ONE, 2015)
The campaign covered roughly 310,000 compounds. About 14,000 (4.5%) showed an effect of 50% or more. The effect is printed as a negative number. The full list was thinned out, with strong results kept by preference.

Target: human ether-à-go-go-related gene (hERG) potassium channel (human, UniProt Q12809)
Assay: primary screen, population patch clamp on CHO cells stably expressing hERG; higher = less effect of the substance
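Note: peak tail current of the secondary pulse compared with the same well before compound.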

Sequence of human ether-à-go-go-related gene (hERG) potassium channel (Q12809 whole entry, looked up): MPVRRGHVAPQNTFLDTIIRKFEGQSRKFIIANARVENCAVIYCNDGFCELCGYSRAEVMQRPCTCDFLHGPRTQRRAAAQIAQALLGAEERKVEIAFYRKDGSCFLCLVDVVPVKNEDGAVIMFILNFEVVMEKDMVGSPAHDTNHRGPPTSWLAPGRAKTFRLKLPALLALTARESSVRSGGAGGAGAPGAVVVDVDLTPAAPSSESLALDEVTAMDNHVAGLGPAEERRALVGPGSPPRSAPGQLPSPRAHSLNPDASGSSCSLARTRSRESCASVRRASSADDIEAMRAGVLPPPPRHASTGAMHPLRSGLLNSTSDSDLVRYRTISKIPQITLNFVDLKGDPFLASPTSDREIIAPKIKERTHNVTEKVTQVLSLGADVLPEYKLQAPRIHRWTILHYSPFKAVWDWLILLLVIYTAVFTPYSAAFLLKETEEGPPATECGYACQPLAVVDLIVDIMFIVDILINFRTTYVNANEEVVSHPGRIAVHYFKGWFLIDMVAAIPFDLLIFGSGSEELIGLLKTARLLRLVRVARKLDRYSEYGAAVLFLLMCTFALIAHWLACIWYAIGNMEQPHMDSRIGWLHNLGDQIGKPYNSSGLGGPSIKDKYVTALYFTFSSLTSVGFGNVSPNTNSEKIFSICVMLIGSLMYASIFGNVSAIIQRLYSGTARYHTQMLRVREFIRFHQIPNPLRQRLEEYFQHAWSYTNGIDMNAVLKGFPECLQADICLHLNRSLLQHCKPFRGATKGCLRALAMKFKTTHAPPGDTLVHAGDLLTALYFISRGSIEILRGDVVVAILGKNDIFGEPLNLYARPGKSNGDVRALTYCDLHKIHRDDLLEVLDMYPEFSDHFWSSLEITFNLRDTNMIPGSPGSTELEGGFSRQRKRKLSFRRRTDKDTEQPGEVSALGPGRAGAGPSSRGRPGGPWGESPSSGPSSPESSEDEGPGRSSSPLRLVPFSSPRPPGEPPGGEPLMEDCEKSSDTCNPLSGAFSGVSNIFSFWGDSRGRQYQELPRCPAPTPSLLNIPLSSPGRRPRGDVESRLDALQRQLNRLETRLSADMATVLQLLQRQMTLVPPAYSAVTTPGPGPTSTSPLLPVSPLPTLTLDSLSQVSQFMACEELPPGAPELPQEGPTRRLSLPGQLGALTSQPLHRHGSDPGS

| SMILES | hERG current change (%, negative = inhibition) at 10uM |
| --- | --- |
| c1cc(C(c2nnnn2C2CCCCC2)N2CCN3CCCC3C2)ccn1 (stereo not shown) | -1.98% |
| CCCCOc1ccc(C(=O)Nc2ccc(N3CCN(C)CC3)cc2)cc1 | -10.2% |
| Cc1cc(C)c(NC(=S)N(CCc2ccncc2)C(C)C)c(C)c1 | -8.82% |
| CCC(=O)N1CC(=O)Nc2ccc(Br)cc2C1c1ccccc1 (stereo not shown) | -11.6% |
| CCOC(=O)c1c(C)oc2ccc(OC(=O)N3CCOCC3)cc12 | -16.1% |
| Cc1cc(C)c2[nH]c(=O)c(CN(Cc3cccnc3)C(=S)NCCCN(C)C)cc2c1 | -35.6% |
| CC(C)(C)P(=O)(c1ccncc1)N1CCCC1 (stereo not shown) | 2.14% |
| N/C(CS(=O)(=O)c1ccc(F)cc1)=N\O | 11.8% |
| O=C(O)C(NS(=O)(=O)c1cccc2nsnc12)c1ccccc1 (stereo not shown) | 16.1% |
| COc1ccc(C(CNC(=O)c2oc3ccccc3c2C)N2CCCC2)cc1 (stereo not shown) | -43.8% |
| c1ccc(Cn2ncc3c(Nc4ccccc4)ncnc32)cc1 | 6.01% |
| COc1ccccc1C(=O)n1nc(-c2ccccc2)nc1N | 0.335% |
| COC(CNc1nc(SC)nc2sc3c(c12)CCN(C)C3)OC | -52.5% |
| O=C(NCc1ccco1)/C(=C/c1ccc(Br)cc1)NC(=O)c1ccco1 | 0.657% |
| CCOc1ccc(S(=O)(=O)N2CCCCC2)cc1NS(=O)(=O)c1cccs1 | 4.67% |
| COc1ccc2oc(-c3ccccc3)c(C(=O)N3CCOCC3)c2c1 | -8.44% |
| CCN1CCN(Cc2ccc(OCc3ccccc3)c(OC)c2)CC1 | -17.7% |
| O=C(C1=C[C@@H](c2coc3ccccc3c2=O)C[C@@H](OCCCCO)O1)N1CCOCC1 | 7.47% |
| CC1(c2ccccc2)NC(=O)N(CC(=O)Nc2ccc(Cl)c(S(=O)(=O)N3CCCCC3)c2)C1=O (stereo not shown) | -8.09% |
| CCCCCCCCN1C(=O)N(C)C(N(O)C(=O)NC)C1(C)C (stereo not shown) | 8.37% |
| O=C(c1ccc(Cl)cc1)C(CN1CCCC1)c1ccccc1 (stereo not shown) | -10.3% |
| CCCCN1C(Nc2ccccc2)=NC[C@@H]1C | 14.4% |

| SMILES | hERG current change (%, negative = inhibition) at 10uM |
| --- | --- |
| CCN(CC)C(CNC(=O)CSc1nnnn1-c1cccc(F)c1)c1ccco1 (stereo not shown) | -16.4% |
| COc1ccc(Cl)cc1NC(=O)Nc1cc(C)on1 | 0.43% |
| Cn1c2c(c(=O)n(C)c1=O)C(c1cc3c(cc1Br)OCO3)CC(=O)N2 (stereo not shown) | 3.46% |
| CCOC(=O)C1CCCN(C(=O)c2cc(S(=O)(=O)N3CCCCC3)c[nH]2)C1 (stereo not shown) | 14.5% |
| CCOc1ccc(C(=O)C(C)OC(=O)Cn2c(C)csc2=O)cc1 (stereo not shown) | -60.1% |
| CCCOc1ccc(CN(CCO)CCO)cc1C(=O)OC | 6.82% |
| FC(F)(F)c1ccccc1Nc1nccs1 | -16.1% |
| COc1ccc(CCNC(=O)c2cnc3ccccn3c2=O)cc1 | -22.3% |
| Cc1nn(-c2ccccc2)c(Cl)c1/C=N/NC(=O)c1ccccc1F | 14.6% |
| CCC(=O)c1ccc(N2CCN(C(=O)COc3ccc(F)cc3)CC2)c(F)c1 | -73.4% |
| Cc1cc(/N=C/C=C2\N(C)c3ccccc3C2(C)C)n(CCC#N)n1 | -29.8% |
| COc1ccc(Cc2nnc(NC(=O)c3ccco3)s2)cc1OC | 5.42% |
| Cc1cccc2cc(CN(CCN(C)C)C(=S)Nc3ccccc3)c(=O)[nH]c12 | -24% |
| Cc1cc(OCc2nn[nH]n2)c2c3c(c(=O)oc2c1)CCC3 | 3.12% |
| COc1ccc(N2CCN(C(=O)C3CCN(S(=O)(=O)c4c(C)noc4/C=C/N(C)C)CC3)CC2)cc1 | -53.8% |
| CCSc1nnc(NC(=O)c2cccs2)s1 | -8.23% |
| FC(F)(F)c1nnc2c(Sc3ccc(Cl)cc3)nc3ccccc3n12 | 13.5% |
| CCN(CC)c1ccc(NC(=O)c2ccc(=O)[nH]c2)cc1S(=O)(=O)Nc1ccc(OC)cc1 | -7.22% |
| Cc1ccc(S(=O)(=O)NC2=NCN(CCOC(=O)c3ccc([N+](=O)[O-])cc3)CN2)cc1 | 12.7% |
| Nc1c(/C=C2\C=Nc3ccccc32)c(=O)nc2sc(CC(=O)N3CCOCC3)nn12 | 17.2% |
| C/C(=N\N1CCN(Cc2ccccc2Cl)CC1)c1ccc(F)cc1 | 2.05% |
| CC1CN(c2ccc([N+](=O)[O-])cc2F)CCN1C(=O)c1ccco1 (stereo not shown) | -62% |

| SMILES | hERG current change (%, negative = inhibition) at 10uM |
| --- | --- |
| COCCn1c(SCC(=O)N2CCCC2)nnc1-c1ccco1 | 18.6% |
| Brc1cccc(OCCCCN2CCCCC2)c1.O=C(O)C(=O)O | -68.9% |
| CC1(C)NC(=O)N(CC(=O)N2CCN(c3cccc(Cl)c3)CC2)C1=O | -6.67% |
| O=C(NCCCN1CCCC1=O)c1ccc(Cl)c(S(=O)(=O)N2CCCCC2)c1 | -24.1% |
| O=C(c1ccc(-n2c(SCc3cc(F)ccc3F)nc3ccccc3c2=O)cc1)N1CCOCC1 | 8.7% |
| CCOCCCNC(=O)C(c1ccc(OC)cc1)N(Cc1ccc2c(c1)OCO2)C(=O)CNC(C)=O (stereo not shown) | 15.3% |
| CC(C)(C)c1ccc(Cn2c(=O)cnc3ccccc32)cc1 | -4.85% |
| O=C(CN1CCN(S(=O)(=O)c2ccc(Cl)cc2)CC1)c1ccc(O)c(O)c1 | -59.5% |
| Cc1ccc(N(CC(=O)NC2CCCCC2)C(=O)CCC(=O)Nc2nccs2)cc1 | -4.93% |
| CCOC(=O)c1ccc(NS(=O)(=O)c2c(C)nc3sccn3c2=O)cc1 | 1.63% |
| CC(CCc1ccccc1)NC(=O)Cc1ccc(Br)cc1 (stereo not shown) | 8.87% |
| OCCCCO | 13.7% |
| CCOC(=O)C(=O)N=Nc1c(O)n(C)c2ccccc12 | 18.9% |
| COc1ccc(C2CC3(CC(C)(C)NC(=S)N3)Oc3cc(O)cc(C)c32)cc1 (stereo not shown) | 14.6% |
| CCOc1ccc(C(=O)NCC(=O)N2CCCCCCC2)cc1OCC | 1.47% |
| COc1ccc(N(C(=O)c2ccco2)C(C(=O)NC2CCCC2)c2cccs2)cc1OC (stereo not shown) | 1.89% |
| Cc1ccc(C(=O)C2CCN(S(=O)(=O)c3c(C)noc3C)CC2)cc1 | -67.3% |
| Cc1ccccc1C(=O)N1CCC(C(=O)N(C)CCOc2ccccc2)CC1 | 9.06% |
| CCN(CC)CCNc1nc(-n2nc(C)cc2C)nc2sc3c(c12)CC(C)(C)OC3 | -55.4% |
| Cc1ccc(C(=O)N2CCC(Cc3ccccc3)CC2)cc1[N+](=O)[O-] | -63.8% |
| CN(Cc1ccc(OC(F)F)cc1)C(=O)c1ccc2nccnc2c1 | -67.8% |
| CCCC(=O)C1C(=O)CC(C)(C)C(c2cc(C)no2)C1=O (stereo not shown) | -6.76% |

| SMILES | hERG current change (%, negative = inhibition) at 10uM |
| --- | --- |
| O=C(Nc1cccc(S(=O)(=O)N2CCOCC2)c1)C(c1ccccc1)N1CCCCC1 (stereo not shown) | -37.9% |
| COC(=O)c1cn(CC(=O)Nc2ccc(OC)cc2)c2ccccc12 | 8.2% |
| COc1ccc(C(=O)NCC(=O)NCC(=O)OCC(=O)c2ccc(C)cc2)cc1 | 4.23% |
| CC1(C)CC(=O)C2=C(C1)N(CCN1CCOCC1)C1=C(C(=O)CC(C)(C)C1)C2c1cccc(F)c1 | -33.5% |
| COC(=O)C1=C(C)Nc2ncnn2C1c1cccnc1 (stereo not shown) | 2.93% |
| CCc1ccc(CC2(O)CC(C)N(C)CC2C)cc1 (stereo not shown) | -29.7% |
| CCOC(=O)C1CCN(c2nc(-c3ccc(Br)cc3)nc3ccccc23)CC1 | -1.89% |
| Cc1c(C(=O)Nc2ccc(F)c(F)c2)oc2ccc(S(=O)(=O)N3CCCCC3)cc12 | -0.731% |
| Cc1ccc(S(=O)(=O)CC(=O)N2CCN(c3ccccc3F)CC2)cc1 | -16.8% |
| Cc1ccc(S(=O)(=O)Cn2nnnc2CN2CCN(Cc3ccc4c(c3)OCO4)CC2)cc1 | -28.7% |
| CCOc1ccc2nc3c(cc2c1)CN(CCOC)C(=NC)S3.Cl | 11.2% |
| CCn1c(SCC(=O)Nc2ccc(C)cc2)nnc1-c1ccccn1 | -59.1% |
| CCN(CC)S(=O)(=O)c1cccc(-c2nnc(SCc3nnc(-c4ccccc4)o3)n2C)c1 | -67.4% |
| COc1cc(-c2noc(C)c2C#CCO)cc(OC)c1OC | 6.47% |
| CCOC(=O)CNC(=S)N(CCCN1CCCCCC1)Cc1cccs1 | -65.8% |
| COc1ccc(CCNC(=O)c2cc3c(=O)n4cccc(C)c4nc3n(CCCN3CCOCC3)c2=N)cc1 | -76.2% |
| O=C(COC(=O)C1CC(=O)N(CCc2ccccc2)C1)c1ccc[nH]1 (stereo not shown) | -41.8% |
| c1ccc(-c2cc(-c3ccccc3)n3ncnc3n2)cc1 | -49.5% |
| O=C(Nc1ccc(Cl)c(S(=O)(=O)N2CCOCC2)c1)[C@@H]1CCCN1C(=O)c1cccs1 | -57.6% |
